Screening data deposited in PubChem by National Center for Advancing Translational Sciences (NCATS).
HT1080 IDH1KD tx – toxicity to HT-1080 IDH1 knockdown cells (counter line). 360,000 tested, 2% active. Potency, µM (series often up to 46.1 µM), without a hit: top-dose activity, negative = toxicity, actives largely listed as cytotoxic. AID 686971. HT-1080 IDH1 knockdown viability, ATP luminescence, 48 h;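 further: 0% = DMSO wells and -100% = cell-free medium wells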
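Luminescent ATP read-out (CellTiter-Glo, 10 min at room temperature) after 48 h compound exposure at 37 °C gave viability of IDH1-knockdown HT-1080 cells. Activity was normalised to DMSO and cell-free wells, then fitted as concentration-response curves.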
DT40 TDP1 no CPT – qHTS for Inhibitors of human tyrosyl-DNA phosphodiesterase 1 (TDP1): qHTS in cells in absence of CPT. Potency, µM (top dose mostly 46.2 µM), without a hit: at the highest dose activity change, negative = growth inhibition, hits mostly inhibitors. 420,000 tested, 15% active. DT40 Tdp1-/- hTDP1 cells, no CPT, ATP luminescence, 48 h; further: on the % scale 0 is the no-effect control and ±100 the full control effect; nearly all actives have a fitted effect of over 55% in size
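Compound effects on proliferation are scored in DT40 Tdp1-/-;hTDP1 cells in the absence of CPT. ATP levels (CellTiter-Glo luminescence) are recorded after a ≥48 hr, 37 °C incubation.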
TGFb SMAD3 inh – blocks TGF-b signaling; HepG2 CAGA-GFP TGF-b/SMAD3 reporter, GFP fluorescence, 18 h; TGF-beta stimulated, 500 pg/mL final; Potency, µM (highest dose often 46.1 µM), for the others: at the top dose activity, negative = inhibition, hits mostly inhibitors; 410,000 tested, 1.2% active; further: on the % scale 0 is the no-effect control and ±100 the full control effect; nearly all actives have a fitted effect of over 65% in size
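HEPG2 CAGA-GFP reporter cells (1000/well, DMEM with 1% FBS) received compounds, then recombinant TGF-beta at 500 pg/mL final for 18 hours at 37 degrees C. Per-cell GFP summed per well was normalised to unstimulated and stimulated DMSO controls before curve fitting.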
DT40 TDP1 CPT – growth inhibition of DT40 Tdp1-/-;hTDP1 cells with camptothecin (screen for TDP1 inhibitors); chicken DT40 Tdp1-/-;hTDP1 cells + 20 nM CPT, ATP luminescence, 48 h; Potency, µM (series often up to 46.2 µM), for the others: top-dose activity change, negative = growth inhibition, hits mostly inhibitors; 420,000 tested, 12% active; further: on the % scale 0 is the no-effect control and ±100 the full control effect; nearly all actives have a fitted effect of over 55% in size
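Chicken DT40 Tdp1-/- cells stably complemented with human TDP1 were seeded at 400 cells/well in medium containing 20 nM camptothecin, exposed to pin-transferred compounds, and grown at 37 °C for at least 48 hr. Viability was read as ATP luminescence.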
HepG2 viability – kills HepG2 cells in TGF-b inhibitor counter-screen; HepG2 CAGA-GFP viability, ATP luminescence, 18 h; Potency, µM (titrated, usually from 46.1 µM), without a hit: at the highest dose activity change, negative = cytotoxicity, actives largely listed as cytotoxic; 410,000 tested, 0.76% active
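HepG2 CAGA-GFP cells (1000/well, DMEM with 1% FBS) received compound, then TGF-beta at 500 pg/mL final, and were incubated 18 hours at 37 degrees C. Viability was read by CellTiter-Glo luminescence. Media-only wells were set as complete cell-killing and DMSO as no toxicity.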
HT1080-NT tox – kills 2HG-producing HT-1080-NT fibrosarcoma cells; HT-1080-NT fibrosarcoma viability, CellTiter-Glo ATP luminescence, 48 h; Potency, µM (highest dose often 46.1 µM), without a hit: at the highest dose activity, negative = less viability, hits mostly cytotoxic; 360,000 tested, 1.6% active;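 further: NT is the 2HG producing partner of a matched IDH1 knockdown line; 0% = DMSO-treated cells and -100% = media-only wells without cells; nearly all actives have a fitted effect of over 55% in size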
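HT-1080-NT; 750 cells/well; 5% FBS RPMI; 48 h compound, 37 degrees C; CellTiter-Glo luminescence; curve fitting and curve-class assignment.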
* hit, by the source's call; ? = inconclusive; · = no result shown. The list is not random: actives were taken first. Their share in the collection is about 17%. The call rests on the fitted dose curve; in most records, active means well fitted curve in the direction sought with a large enough effect; inconclusive means small, poorly fitted or top-dose-only effect, or another doubt; inactive means no such curve, though single readings can be large; an effect the other way counts as inactive or inconclusive. Potency means the concentration at half of the fitted maximal effect.

SMILES | HT1080 IDH1KD tx | DT40 TDP1 no CPT | TGFb SMAD3 inh | DT40 TDP1 CPT | HepG2 viability | HT1080-NT tox
CCN(c1ccc(OC)cc1)S(=O)(=O)N1CCCC(C(=O)NCc2ccc(OC(C)C)cc2)C1 (configuration not stated) | 0% | 15µM* | -20% | 21µM* | -1% | 0%
Cc1cc(C)n(-c2ccc(C(=O)N3CCC(CO)(Cc4ccccc4)CC3)cc2)n1 | -11% | ? | ? | 16µM* | -4% | ?
COc1ccc(S(=O)(=O)N[C@@H](C)C(=O)OCC(=O)Nc2cc3oc4ccccc4c3cc2OC)cc1 | 2% | 15µM* | -2% | ? | 4% | 4%
O=C(c1ccc([N+](=O)[O-])s1)N1CCN(c2ncccn2)CC1 | 0% | ? | 0% | 21µM* | -25% | 0%
C=CCn1c(C)cc(C(=O)COC(=O)/C=C/c2c(C)nn(C3CCS(=O)(=O)C3)c2Cl)c1C (configuration not stated) | 1% | -25% | -2% | ? | -21% | -2%
CCOC(=O)c1c(C)[nH]c(C)c1S(=O)(=O)N1CCN(c2ccc(F)cc2)CC1 | -1% | ? | -3% | -14% | -7% | 4%
COc1ccc(NC(=O)Cc2ccc(Cl)c(Cl)c2)cn1 | -2% | -16% | -14% | -3% | -11% | -4%
COc1ccc(C(=O)N2CCCCC2c2cc(C(=O)NCc3ccccc3)no2)cc1 (configuration not stated) | 0% | -21% | 25% | ? | 18% | 0%
O=C(NCCOCCn1c(=O)oc2ccccc21)Nc1cccc(Cl)c1 | · | 8.2µM* | ? | 7.3µM* | -28% | ·
Oc1cccc2ccc(/C=C/c3ccccc3Br)nc12 | ? | 5.8µM* | 15% | 6.5µM* | -1% | ?
COc1ccc(COCC(O)CN2CCN(S(=O)(=O)c3ccc(C(C)C)cc3)CC2)cc1 (configuration not stated) | -3% | 21µM* | 0% | 26µM* | -19% | 1%
CCc1ccc(Nc2nnc(-n3nc(C)cc3C)c3ccccc23)cc1 | · | ? | -31% | ? | -12% | ·
COc1cc([N+](=O)[O-])ccc1-c1ccc(/C=C2\C(=O)ON=C2c2ccccc2)o1 | -2% | 9.2µM* | -2% | 12µM* | -28% | -3%
NNc1nc(-c2ccccc2Cl)nc2sc3c(c12)CCCC3 | -25% | ? | 0% | ? | -13% | -18%
CCN(CC)CCNC(=O)c1c(C)oc2ncnc(N3CCOCC3)c12 | · | -5% | -9% | 5% | -32% | ·
COc1ccc(/C=N\NC(=O)CNC(=O)C2COc3ccccc3O2)cc1[N+](=O)[O-] (configuration not stated) | 16% | -28% | 3% | -7% | 2% | 9%
C#CCNC(=O)C1=C[C@H](c2csc3ccccc23)C[C@H](OCc2ccc(CO)cc2)O1 | -14% | 16µM* | ? | ? | -27% | -6%
Cc1ccccc1C(=O)Nc1nnc(-c2ccco2)o1 | -9% | 18µM* | -2% | 21µM* | -22% | 0%
Cc1c(CCC(=O)O)c(=O)oc2cc(OCc3ccccc3Br)ccc12 | 5% | 3% | 3% | 3% | 7% | 2%
COC(=O)c1ccccc1-c1ccc(/C=C2\C(=O)N(c3ccccc3)N=C2c2ccccc2)o1 | -2% | ? | -2% | -20% | 1% | 11%
COc1ccc(CCc2nnc(CCC(=O)N(C)Cc3ccncc3C)o2)cc1 | -6% | -23% | 2% | ? | 3% | 5%
CCOc1ccc(NS(=O)(=O)c2ccc3[nH]c4c(c3c2)CCCCC4)cc1 | · | 18µM* | ? | 23µM* | -100% | ·
O=S(=O)(c1ccc(NC(=S)N/N=C/c2ccc(O)c(O)c2)cc1)N1CCOCC1 | -3% | -24% | ? | -10% | -14% | -4%
OC(c1ccc(F)cc1)c1ncc(-c2ccc(Oc3ccccc3)cc2)[nH]1 (configuration not stated) | ? | 16µM* | ? | ? | 16µM* | ?
COc1ccccc1N1CCN(CCS(=O)(=O)c2cc(Cl)ccc2Cl)CC1 | ? | ? | -24% | ? | -5% | ?
SMILES | HT1080 IDH1KD tx | DT40 TDP1 no CPT | TGFb SMAD3 inh | DT40 TDP1 CPT | HepG2 viability | HT1080-NT tox
Cc1ccc(Cn2c(SCC(=O)NCc3ccc(Cl)cc3)nc3ccsc3c2=O)cc1 | · | -3% | 2% | ? | -14% | ·
CCCNC(=O)C1(C)CCCN(Cc2c3ccccc3nn2C)C1 (configuration not stated) | -6% | 21µM* | -8% | 21µM* | -8% | 2%
COc1ccccc1[C@]1(C)ON(c2ccccc2C(F)(F)F)C1=O | ? | ? | ? | 26µM* | -21% | ?
CCC1CCCCN1C(=O)CSc1nc2ccsc2c(=O)n1Cc1ccccc1 (configuration not stated) | -17% | 9.2µM* | -1% | 21µM* | -47% | -10%
Cc1ccc(-n2nc(C)c3c2C(Br)C(C)(C)CC3=O)nc1 (configuration not stated) | 2% | -33% | ? | ? | -37% | 1%
O=S(=O)(c1cccs1)N1CN(Cc2ccccc2)c2nc3ccccc3nc21 | -12% | ? | 1% | ? | -1% | -11%
Cc1ccc(S(=O)(=O)/N=C(\CCl)N2CCOCC2)cc1 | ? | 16µM* | ? | 15µM* | -4% | -18%
CCOC(=O)c1c(CN2CCN(C)CC2)n(C)c2cc(Br)c(OC)cc12 | ? | ? | 14% | ? | 11µM* | ?
Cc1cc(C)nc(NC(=O)c2cc(-c3ccc(C)s3)nc3ccccc23)c1 | -1% | 21µM* | -25% | ? | -10% | -5%
CCc1cccc(NC(=O)Cn2c(=O)n(Cc3ccccc3)c(=O)c3c(C)c(C(=O)N(C)C)sc32)c1 | · | ? | -41% | ? | -21% | ·
O=C(c1ccc(CS(=O)c2ccccc2Cl)o1)N1CCN(c2cccc(C(F)(F)F)c2)CC1 (configuration not stated) | · | 0.52µM* | ? | 0.65µM* | -36% | ·
O=S1(=O)C=C(Sc2nnc(-c3ccccc3)o2)c2ccccc21 | 1.3µM* | 0.58µM* | 10µM* | 0.52µM* | 14µM* | 2.8µM*
CCC(c1nnnn1Cc1ccccc1)N(Cc1ccco1)Cc1cc2cc(OC)ccc2[nH]c1=O (configuration not stated) | ? | 21µM* | 0% | 16µM* | 4% | ?
Cc1ccc(C2(C(F)(F)F)NC(=O)N3CCN=C3S2)cc1 (configuration not stated) | 0% | ? | 6% | 21µM* | -2% | 0%
CCOc1ccccc1-n1nnc(-c2nc(-c3ccccc3C)no2)c1C | · | ? | -1% | ? | -7% | ·
